# Results as given in PubChem BioAssay AID743287 (Broad Institute, 2014).
# The campaign covered roughly 370,000 compounds. About 2,300 (0.62%) were called active.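 Rule for the calls: active = lowest replicate activation of at least 40%, so every replicate reaches that level; inactive = the rest.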 The entries come from a sample that favours actives as a whole.
# Experiment: GLuc luminescence reporter in INS-1E cells, primary screen for activators of glucose-dependent secretion of insulin (AID 743287);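 note: 0% = median of neutral control wells and 100% = median of IBMX positive control wells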
# Conditions: INS-1E GLuc reporter insulin secretion, 2-3 h, at 16.6 µM, stronger effect = higher value
row,SMILES,activation
1,C[C@H](CO)N1C[C@H](C)[C@@H](CN(C)C(=O)C2CC2)Oc2ncc(C#CC(C)(C)O)cc2C1=O,3.22% (inactive)
2,Cc1nc2ccccc2nc(=O)c1NNc1ccc([N+](=O)[O-])cc1,-4.75% (inactive)
3,CCCCOC(=O)c1ccc(NC(c2ccc(C)cc2)P(=O)(OC)OC)cc1 (centres undefined),-63.4% (inactive)
4,O=C(NCC[C@@H]1CC[C@H](NC(=O)C2CCCCC2)[C@@H](CO)O1)Nc1ccc(Cl)cc1,-11.1% (inactive)
5,CC(C)(C)Oc1ccccc1Nc1nc(NCCO)nc(N2CCCC2)n1,-9.68% (inactive)
6,CC(C)(C)C(=O)c1c(N)[nH]c(C(=O)c2ccccc2)c1-c1ccc(F)cc1,0.681% (inactive)
7,COc1ccc(S(=O)(=O)N(C)C)cc1NC(=O)COC(=O)c1n[nH]c2ccccc12,-5.72% (inactive)
8,C/C=C/c1ccc(C2[C@H]3CNC[C@@H]2N3CC2CCOCC2)cc1 (some centres undefined),8.12% (inactive)
9,Oc1c(Br)cc(/C=N/NC(=S)NCC2CCCO2)cc1Br (centres undefined),-34.5% (inactive)
10,CCc1n[nH]c(=S)n1/N=C/c1c[nH]c2ccc(Br)cc12,6.23% (inactive)
11,COc1ccc(-c2ccccc2[C@@H]2[C@@H](C#N)N(C(=O)NC3CCCC3)[C@H]2CO)cc1,-19.5% (inactive)
12,CC(=O)N1CCc2c(sc(NC(=O)CCS(=O)(=O)c3ccc(C)cc3)c2C(N)=O)C1,4.75% (inactive)
13,CC(C)NC(=O)N(C)C[C@H]1Oc2ccc(NS(C)(=O)=O)cc2C(=O)N(C)C[C@@H]1C,-0.922% (inactive)
14,CN(CCc1cnn(C)c1)Cc1cn(C)nc1-c1ccccc1F,-1.92% (inactive)
15,CC1CN(Cc2ccco2)C(=S)N(c2ccccc2)C1=O (centres undefined),10.7% (inactive)
16,COc1ccc(CCNC(=O)c2nnc(CS(=O)(=O)c3ccccc3)o2)cc1OC,6.41% (inactive)
17,O=c1c2ccccc2c(-c2ccccc2)nn1-c1ccccn1,53.1% (active)
18,COc1ccc(C(=O)Nc2ccc(C3(C#N)CCCC3)cc2)cc1OC,-6.21% (inactive)
19,Cc1ccc(S(=O)(=O)Nc2ccc3c(c2)C(=O)N([C@@H](C)CO)C[C@@H](C)[C@@H](CN(C)S(=O)(=O)c2ccc(C)cc2)O3)cc1,-10.5% (inactive)
20,CCCCc1c(-c2ccc(Cl)cc2)ncn1CCc1ccccc1OC,-9.43% (inactive)
21,CCOc1ccc(CCNC(=O)COC(=O)c2c(OC)cccc2OC)cc1OCC,19.6% (inactive)

row,SMILES,activation
1,O=C(c1ccc(F)cc1)N1CC(=O)N2[C@@H](CO)[C@@H](c3ccc(C#Cc4ccc(F)cc4)cc3)[C@@H]2C1,-24.9% (inactive)
2,COc1cc(/C=N/NC(=O)Nc2ccccc2)ccc1OCCOc1ccccc1C,169% (active)
3,Brc1ccccc1/C=N/Nc1nc2ccccc2o1,46.6% (active)
4,C[C@@H]1CC=CC[C@H](c2ccc(F)cc2)NC(=O)[C@@H](Cc2ccccc2)N(C)C(=O)c2ccccc2O1 (mixture of isomers),-20.2% (inactive)
5,COc1ccc2c3c(n(C)c2c1)[C@H](CO)N(C(=O)c1ccncc1)CC31CCN(CC2CC2)CC1,14.2% (inactive)
6,Cc1onc(-c2c(F)cccc2Cl)c1C(=O)Nc1cccc(S(=O)(=O)N2CCCCC2)c1,-9.79% (inactive)
7,CCC[C@H]1CCCC/C=C\CCCC(=O)OCCN1C(=O)OC(C)(C)C,66.4% (active)
8,OC(c1ccccc1)(c1ccccc1)C1CCN(CCCOc2ccc(-c3ccsc3)cc2)CC1,83.7% (active)
9,CC=CCn1c(SCCCc2ccccc2)nc2c1c(=O)[nH]c(=O)n2C,3.95% (inactive)
10,COc1ccc(CN(C)C(=O)Cc2ccsc2)c(OC)c1OC,-7.45% (inactive)
11,COc1ccc(/C=C/C(=O)Nc2ccc3c(c2)OCCO3)cc1OC,53.8% (active)
12,C[C@@H]1CN([C@@H](C)CO)C(=O)c2cccc(NC(=O)C3CC3)c2O[C@@H]1CN(C)C,21.1% (inactive)
13,CCCC#Cc1ccc2c(c1)O[C@H](CN(C)C(=O)C1CCCCC1)[C@H](C)CN([C@H](C)CO)S2(=O)=O,-12.4% (inactive)
14,c1ccc(-c2ccccc2OCCN2CCCCC2)cc1,53.2% (active)
15,CCOc1ccc(CCNC(=O)COC(=O)CCS(=O)(=O)c2ccc(C)cc2)cc1OCC,54.2% (active)
16,C[C@H](CO)N1C[C@H](C)[C@H](CN(C)S(C)(=O)=O)Oc2ncc(C3=CCCC3)cc2C1=O,23.9% (inactive)
17,C=CCN(CC=C)S(=O)(=O)c1ccc(C(=O)Nc2sc3c(c2C(N)=O)CCCCC3)cc1,47.2% (active)
18,O=C(COc1cccc2c1CCNC2=O)NC1CCCCC1,44.9% (active)
19,N#Cc1ccc(-c2ccc([C@@H]3[C@H]4CNC[C@@H]3N4Cc3cc(F)ccc3F)cc2)cc1,137% (active)
20,CCC(=O)N(C)C[C@@H]1Oc2ncc(C#Cc3ccccc3)cc2C(=O)N([C@@H](C)CO)C[C@H]1C,-1.97% (inactive)
21,Cc1ccccc1S(=O)(=O)N1CC(=O)N2[C@H](CO)[C@@H](c3ccc(C#Cc4ccccc4)cc3)[C@H]2C1,-6.46% (inactive)

row,SMILES,activation
1,CCCNC(=O)N1CC2(CN(C(=O)C3CCCCC3)C2)c2c([nH]c3cc(OC)ccc23)[C@@H]1CO,13.6% (inactive)
2,COc1ccc(S(=O)(=O)N(C)C[C@H]2Oc3ccc(NS(=O)(=O)c4ccc(F)cc4)cc3C(=O)N([C@H](C)CO)C[C@H]2C)cc1,-11.6% (inactive)
3,COc1ccccc1NC(=O)N1CCCCN2[C@@H](CO)[C@@H](c3ccc(C#Cc4ccccc4)cc3)[C@@H]2C1,-22.8% (inactive)
4,COc1ccc(CCNS(=O)(=O)c2ccc(Cl)s2)cc1OC,40.9% (active)
5,C=CCc1cccc2cc(C(=O)Nc3ccc(NC(C)=O)cc3)c(=O)oc12,6.64% (inactive)
6,CO[C@H]1CN(C)C(=O)c2ccc(NC(=O)NC(C)C)cc2OC[C@H](C)N(Cc2cncnc2)C[C@@H]1C,-3.42% (inactive)
7,CN(C)C(=O)[C@@H]1[C@@H](CO)[C@@H]2Cn3c(cccc3=O)[C@H]1N2C(=O)c1ccc(F)cc1,7.45% (inactive)
8,CCCc1cc(=O)n2[nH]c(C)c(-c3ccc(Cl)cc3)c2n1,43.7% (active)
9,CCCCCc1c(Cc2ccccc2)ncn1CCc1ccccc1OC,70% (active)
10,COCCCNC(=O)CNC(=O)c1nn(-c2ccc(OC)cc2)c(=O)c2ccccc12,5.37% (inactive)
11,C[C@H](CO)N1C[C@H](C)[C@@H](CN(C)S(=O)(=O)c2cccc(F)c2)Oc2ncc(-c3cccc(F)c3)cc2C1=O,3.46% (inactive)
12,C[C@H]1CCCCO[C@@H](CN(C)Cc2ccc3c(c2)OCO3)[C@@H](C)CN([C@@H](C)CO)C(=O)c2cc(NS(=O)(=O)c3ccc(F)cc3)ccc2O1,-26% (inactive)
13,CCOc1ccc(NC(=O)CSc2nc3ccccc3c(=O)n2Cc2cccs2)cc1,60.2% (inactive)
14,CC(C)NC(=O)Nc1ccc2c(c1)C(=O)N(C)[C@H]1CC[C@H](CC(=O)NCC3CCCCC3)O[C@@H]1CO2,5.93% (inactive)
15,O=C(C[C@H]1C=C[C@H](NC(=O)Nc2cc(F)ccc2F)[C@@H](CO)O1)NCc1ccccn1,2.32% (inactive)
16,CCCNC(=O)N1C[C@@H](O)COC[C@H]2O[C@H](CC(=O)N3CCC(Cc4ccccc4)CC3)CC[C@@H]21,2.87% (inactive)
17,CNC[C@@H]1Oc2cc(-c3ccccc3OC)ccc2S(=O)(=O)N([C@H](C)CO)C[C@H]1C,5.62% (inactive)
18,N#Cc1ccc(OCCCN2CCC(C(O)(c3ccccc3)c3ccccc3)CC2)c(F)c1,-32.8% (inactive)
19,COc1cccc(S(=O)(=O)N2CCC3(CC2)CN[C@H](CO)c2c3c3ccc(OC)cc3n2C)c1,-2.73% (inactive)
20,O=C1[C@H](Cc2ccc(C(F)(F)F)cc2)CCn2nncc2COC[C@@H]2CCCCN12,1.36% (inactive)
21,CCC(=O)Nc1ccc2c(c1)C(=O)N(C)C[C@H](OC)[C@@H](C)CN(Cc1nccs1)[C@H](C)CO2,5.56% (inactive)

row,SMILES,activation
1,O=C(O)CCCCCCCCCC[n+]1ccccc1,91.6% (active)
2,COc1ccc(COC(=O)c2n[nH]c3ccccc23)cc1F,-12.2% (inactive)
3,O=C(NCC[C@@H]1CC[C@@H](NS(=O)(=O)c2ccc(Cl)cc2)[C@@H](CO)O1)c1ccccc1F,6.92% (inactive)
4,COc1ccccc1-c1noc(CSc2nc(C)cc(=O)[nH]2)n1,5.85% (inactive)
5,CO[C@H]1CN(C)C(=O)c2cc(NS(=O)(=O)c3ccccc3C)ccc2OC[C@@H](C)NC[C@@H]1C,2.17% (inactive)
6,CCOC(=O)c1cnc2c(c(C)nn2CC)c1Cl,7.57% (inactive)
7,O=C(C[C@H]1CC[C@H](NC(=O)c2ccncc2)[C@H](CO)O1)Nc1ccccc1,22% (inactive)
8,O=C(CN1CCC(NC(=O)C2CC2)CC1)Nc1ccccc1[N+](=O)[O-],96.7% (active)
9,COc1ccc(CCNC(=O)C(=O)NCc2ccccc2C)cc1OC,30.4% (inactive)
10,S=C(Cc1ccc(Cl)cc1)N1CCOCC1,9.43% (inactive)
11,CNC(=S)N/N=C/c1ccc(N2CCOCC2)s1,8.01% (inactive)
12,CCCNC(=O)N(C)C[C@H]1Oc2cc(C3=CCCCC3)ccc2S(=O)(=O)N([C@H](C)CO)C[C@H]1C,-12.1% (inactive)
13,COC(=O)N1Cc2ccnnc2CC1c1ccccc1Br (centres undefined),5.66% (inactive)
14,COc1ccc(-c2nn3c(-c4ccccc4)nnc3s2)cc1OC,140% (active)
15,C[C@H](CO)N1C[C@H](C)[C@@H](CN(C)CC2CC2)OCCCC[C@H](C)Oc2ccc(NC(=O)Cc3ccccc3)cc2C1=O,7.71% (inactive)
16,C[C@@H]1CN([C@H](C)CO)C(=O)c2cccc(NC(=O)c3ccncc3)c2O[C@@H]1CN(C)S(=O)(=O)c1cn(C)cn1,8.83% (inactive)
17,CCC1OC(c2ccc([N+](=O)[O-])cc2)=Nc2ccccc21 (centres undefined),0.826% (inactive)
18,C[C@@H]1CN([C@H](C)CO)S(=O)(=O)c2ccc(C3=CCCC3)cc2O[C@H]1CN(C)C(=O)CC1CC1,-5.57% (inactive)
19,CC=Cc1ccc2n(c1=O)C[C@H]1[C@H](CO)[C@@H](C(=O)NC3CCCC3)[C@@H]2N1C(=O)c1cnccn1 (mixture of isomers),3.54% (inactive)
20,O=C(Nc1cc(F)ccc1F)N1CC(=O)N2[C@H](CO)[C@@H](c3ccc(-c4cccnc4)cc3)[C@@H]2C1,13.1% (inactive)
21,COc1ccc(CN(C)C[C@H]2Oc3c(NC(=O)c4cnccn4)cccc3C(=O)N([C@H](C)CO)C[C@@H]2C)cc1,3% (inactive)
